# Source: PubChem BioAssay AID1563 (The Scripps Research Institute Molecular Screening Center, 2009)
# The list shows a part of the results. Unmarked numbers belong to inactive results. Cut-off read from the data, not from the text of the source: active = activation above about 21%; inactive = the rest.
# Target: Sphingosine 1-phosphate receptor 1 (Homo sapiens) (UniProt P21453)
# Experiment: S1P1 receptor agonists, human, counter-screen for S1P4 agonist project, cell-based (AID 1563);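 note: 0% = vehicle wells and 100% = reference agonist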
# Conditions: S1P1 agonist cell-based assay, at 4.98 µM, hits give high values
# Sequence of Sphingosine 1-phosphate receptor 1 (Homo sapiens) (P21453 whole entry, looked up): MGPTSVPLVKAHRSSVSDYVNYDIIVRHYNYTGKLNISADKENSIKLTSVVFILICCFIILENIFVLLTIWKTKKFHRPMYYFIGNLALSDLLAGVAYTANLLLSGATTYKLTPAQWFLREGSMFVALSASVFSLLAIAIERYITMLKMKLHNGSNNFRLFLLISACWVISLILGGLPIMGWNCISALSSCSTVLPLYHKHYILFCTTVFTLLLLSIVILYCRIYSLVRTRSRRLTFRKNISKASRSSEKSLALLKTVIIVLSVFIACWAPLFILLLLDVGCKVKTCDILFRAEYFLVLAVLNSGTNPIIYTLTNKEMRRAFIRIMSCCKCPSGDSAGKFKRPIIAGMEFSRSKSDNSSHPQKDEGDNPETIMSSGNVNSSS
smiles,measurement,value
CC(C)N(CC#CCC1(O)c2ccccc2-c2ccccc21)C(C)C,activation,1.18%
